Bioassay records as filed in PubChem.
D1 mod: allosteric modulators of human D1 dopamine receptor | 58,000 tested, 5.9% active | HEK293 D1, CRE-luciferase, dopamine EC30 potentiation; actives deviate in either direction | P21728 | B-score at 10 µM;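 active means luminescence count or its row- and column-corrected plate score outside the 99.7% band of the plate's sample wells, on either side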
Target sequence (P21728 whole entry, looked up): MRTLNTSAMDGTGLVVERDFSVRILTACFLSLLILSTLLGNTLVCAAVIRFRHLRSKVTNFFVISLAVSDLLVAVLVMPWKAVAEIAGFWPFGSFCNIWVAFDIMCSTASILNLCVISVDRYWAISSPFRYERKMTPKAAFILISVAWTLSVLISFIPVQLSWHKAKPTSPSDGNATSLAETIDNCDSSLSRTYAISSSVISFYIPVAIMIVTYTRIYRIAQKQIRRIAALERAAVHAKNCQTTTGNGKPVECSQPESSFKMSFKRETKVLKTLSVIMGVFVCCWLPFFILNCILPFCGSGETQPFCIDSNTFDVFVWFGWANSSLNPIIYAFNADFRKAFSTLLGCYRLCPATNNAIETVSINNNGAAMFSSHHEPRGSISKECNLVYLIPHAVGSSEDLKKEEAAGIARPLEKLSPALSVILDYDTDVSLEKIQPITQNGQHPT
Calb biofilm kill: kills Candida albicans biofilms. C. albicans biofilm + clotrimazole, Alamar Blue. AID 834. inhibition, % at 6 µM. 85,000 tested, 0.14% active;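 active means inhibition above 20%; inactive means inhibition below 20%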;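 further: preformed 24 hr biofilms exposed to compound for 48 hr; 0% = biofilm without compound and 100% = blank killed by clotrimazole plus chlorhexidine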
HePTP inh: human HePTP phosphatase inhibition; 110,000 tested, 0.64% active; inhibition, % at 20 µM; P35236; AID 521; recombinant HePTP phosphatase activity, OD absorbance; in the data active means inhibition above about 50%;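 further: plate controls were vehicle for no effect and reference inhibitor for full effect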
PLAP activator: human PLAP activation; activation fold at 20 µM; 96,000 tested, 1.2% active; P05187; purified PLAP enzyme, luminescent substrate read-out; hits give high values; in the data active means activation fold above about 2
hDAT+cocaine: changed human dopamine transporter uptake under cocaine IC80; 110,000 tested, 1.3% active; AID 449768; LLC-PK1 hDAT cells, [14C]-dopamine uptake with cocaine IC80; actives deviate in either direction; Q01959; B-score at 10 µM;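 active means Z score or B-score, a plate-position-corrected score, falls beyond the plate's 99.7% confidence bounds, in either direction; inactive means both scores lie inside the 99.7% bounds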;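 further: scored against the spread of the other compound wells on the same plate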
TNAP act mid DEA: activators of human TNAP at intermediate phosphate acceptor. P05186. purified TNAP, CDP-star luminescence, 100 mM DEA, 30 min; hits give high values; scale: 0 levamisole-inhibited, 1 vehicle-only enzyme. activation factor at 20 µM. 64,000 tested, under 10 active. AID 813;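 active means activation factor of at least 2 at 20 µM, relative to controls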
Numbers without * were called inactive; x = no result given. This excerpt belongs to a sample that is enriched for hits.

SMILES	D1 mod	Calb biofilm kill	HePTP inh	PLAP activator	hDAT+cocaine	TNAP act mid DEA
CN(C)c1ccc(NC(=O)Nc2ccc(Cl)c(Cl)c2)cc1	x	x	-5	x	x	x
CC(=Nc1ccc(C)cc1)c1sc2ccccc2c1O	x	0	x	1	-1.1	x
Cc1ccc(C(=O)Nc2c3c(nn2C(C)(C)C)CS(=O)(=O)C3)cc1C	-2.9*	-6	-10	1	-0.22	1
Cc1nonc1N=Cc1ccccc1O	x	x	5	x	x	x
CCOC(=O)CNC1=C([N+](=O)[O-])C(=O)CC(C)(C)C1	x	x	-6	x	x	x
CCOc1ccccc1-c1nc(SCC(N)=O)n[nH]1	x	x	-7	x	x	x
O=C(c1ccco1)N1CCN(C(=O)c2cc(-c3ccncc3)nc3ccc(Br)cc23)CC1	-2.7	6	5	x	-2.7*	1
COc1cc(-c2cc(C(=O)N3CCN(c4ccccn4)CC3)c3ccccc3n2)cc(OC)c1OC	-4*	6	10	x	3.7*	0.9
COc1ccc(/C=N/n2cnnc2SCc2ccccc2)cc1OC	x	x	6	x	x	x
Cc1ccc(C)c(S(=O)(=O)NCc2ccc(C(=O)N3CCN(C)CC3)cc2)c1	-0.58	3	3	1.6	-1.2	0.9
N#CC1=C(N)Oc2n[nH]c(-c3ccc(F)cc3)c2C1c1cccnc1 (stereo not drawn)	4.8*	10	5	2*	0.49	0.9
CCNC(=O)c1cc2c(C)nn(-c3ccccc3)c2s1	x	x	2	x	x	x
Clc1ccc(-c2nnc(N3CCCC3)nn2)cc1	-2.5*	6	2	0.7	0.19	0.9
CCCCCCCCC(=O)Nc1cc(C)ccc1OC	x	x	x	x	-7.9*	x
O=C1CC(c2ccccc2)CC2=C1C(c1ccc(Cl)c([N+](=O)[O-])c1)Nc1ccccc1N2 (stereo not drawn)	x	x	6	x	x	x
Cc1ccc2nc(CSc3nc(C)ccc3C#N)[nH]c2c1	x	x	x	2.2*	0.55	x
CSc1nc(N)nc(SCC(=O)C23CC4CC(CC(C4)C2)C3)c1C#N	x	x	10	x	0.92	0.9
Cc1ccc(S(=O)(=O)N2CCOCC2)cc1C(=O)Nc1ccccn1	-0.092	-2	5	1	0.22	0.9
CC(=O)c1cccc(-c2ccc(/C=C3\C(=O)NC(=O)C(C#N)=C3C)o2)c1	x	x	72*	x	x	x
Cc1ccc(C2CC(c3ccco3)n3ncnc3N2)cc1 (stereo not drawn)	x	x	-6	1.3	-0.073	1
COc1ccc(C2CC(=O)c3c([nH]c(C(=O)OC(C)C)c3C)C2)cc1OC (stereo not drawn)	-1.1	11	-7	x	x	0.9
CCC(=O)Nc1cc(-c2nn(C)c(=O)c3ccccc23)ccc1N1CCOCC1	x	5	x	2*	x	x
COC(=O)CC1=C(C(=O)OC)C(c2cccc([N+](=O)[O-])c2)C(C(=O)OC)=C(C)N1 (stereo not drawn)	x	x	7	x	x	x
CCCOc1ccc(-c2n[nH]c(=S)n2-c2ccccc2)cc1	x	x	-5	x	x	x
COc1ccc(C(=O)N2CCN(c3ccccc3OC)CC2)cc1	x	x	6	x	x	x
SMILES	D1 mod	Calb biofilm kill	HePTP inh	PLAP activator	hDAT+cocaine	TNAP act mid DEA
CC1CCCCC1NS(=O)(=O)c1ccc(S(=O)(=O)N2CCCC2)cc1 (stereo not drawn)	0.99	4	-1	1.4	-5*	0.9
C=CCn1c(CCCNC(=O)C(C)(C)C)nc2ccccc21	-0.051	10	3	1.2	0.21	1
O=C(NC1CCCC1)c1cnn2c(C(F)(F)F)cc(-c3ccco3)nc12	3.5	7	6	1.2	0.16	0.9
Cc1cccc2sc(NC(=O)CSc3nc4ccccc4o3)nc12	x	52*	x	1.2	-0.0052	x
COc1cc(C(CCN2CCCC2)c2c(OC)cc(OC)c3c(C)cc(=O)oc23)cc(OC)c1OC (stereo not drawn)	x	x	x	x	0.61	x
CSc1nsc(/C=C/Nc2ccc(Cl)cc2)c1C#N	x	x	x	1	2.6*	x
O=C(O)c1ccc2c(c1)C(=O)N(c1ccc(-c3nnc(-c4ccccc4)o3)cc1)C2=O	x	x	102*	x	x	x
Cc1ccc(C)c(Cn2nnc3c(=O)[nH]c(C4CCCN(C(=O)C5CCCCC5)C4)nc32)c1 (stereo not drawn)	1.3	0	2	1.5	4*	0.9
COc1ccc(C(CC(=O)N2CCCC2)c2c(OC)cc(OC)c3c(-c4ccccc4)cc(=O)oc23)cc1 (stereo not drawn)	x	x	x	x	1.1	x
COC(=O)C1=C(C)NC2=C(C(=O)CC(c3ccc(OC)cc3)C2)C1c1cc(OC)ccc1OC (stereo not drawn)	x	x	4	x	x	x
CN(C)CCSc1nc(-c2ccccc2)nc2c1COC(C)(C)C2	x	6	x	1.7	3*	x
CCOC(=O)c1[nH]c(C)c(C(=O)NCCCN2CCOCC2)c1C	-0.53	10	3	0.9	-5*	0.9
Cc1cccc(C(=O)Nc2ccc(S(=O)(=O)Nc3nccs3)cc2)c1	x	x	-4	x	x	x
Cc1c(/C=C/c2nc3ccccc3c(=O)[nH]2)c2ccccc2n1C	x	x	12	x	x	x
Cc1ccc(OCC(=O)Nc2cccc(Cl)c2C)c(Br)c1	x	x	-11	x	x	x
COc1ccc(OC)c(/C=C/C(=O)NCC2CCCO2)c1 (stereo not drawn)	x	x	2	x	x	x
CNC(=S)NNC(=O)Cc1ccc(OC)c(OC)c1	x	x	x	2.1*	0.48	x
Cc1ccc(C(=O)NC(NC(=S)Nc2cc(C)ccc2C)C(Cl)(Cl)Cl)cc1 (stereo not drawn)	x	x	75*	x	x	x
CS(=O)(=O)N(CC(=O)Nc1cccc(Br)c1)c1ccc(Oc2ccccc2)cc1	x	x	-8	x	x	x
CCCNC(=O)c1ccc2c(c1)C1C3CCC(C3)C1C(c1ccccc1)N2 (stereo not drawn)	x	x	x	2.6*	2	x
O=C(c1ccco1)N1CCN(CC(O)COc2ccc3oc4ccccc4c3c2)CC1 (stereo not drawn)	-0.021	5	10	1.2	2.6*	0.9
COc1ccc(CNCc2cccnc2)cc1	x	x	-8	x	x	x
CCn1c(SCC(=O)Nc2ccc3c(c2)c2ccccc2n3CC)nnc1-c1cnccn1	x	8	0	1.6	2.5*	0.9
CCn1c(-c2ccc(C)cc2)n[nH]c1=S	x	5	x	0.7	-0.15	x
CC(C)N(C(=O)c1ccc(-c2nc3ccccc3s2)cc1)C(C)C	x	x	-7	x	x	x
O=C(O)COc1ccccc1/C=N/NC(=O)COc1c(Br)cc(Br)cc1Br	x	x	66*	x	x	x
COc1ccc(/C=N/NC(=O)c2cc(-c3ccc4ccccc4c3)n[nH]2)cc1O	x	x	68*	x	x	x
